Results on 52 compounds are retold here after PubChem BioAssay AID588342 (National Center for Advancing Translational Sciences (NCATS), 2011).

Molecules are shown by their SMILES. Among all 360,000 compounds or so, about 25,000 (6.9%) were called active. Inconclusive results (about 9%) are left out. The entries come from a sample that favours actives as a whole. A number with no mark means an inactive call. Calls come from the whole dose curve; as a rule, active = well fitted inhibition curve with a large enough effect; inconclusive = small, poorly fitted or top-dose-only effect; inactive = flat fitted curve, though single readings scatter.

The target in the assay is Luciferin 4-monooxygenase (Photinus pyralis) (UniProt P08659). The experiment in a line: qHTS profiling assay for firefly luciferase inhibitor/activator using purifed enzyme and Km concentrations of substrates (counterscreen for miR-21 project).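 For activity change, negative = inhibition: plate controls were vehicle for no effect and reference inhibitor for full effect.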 Note: nearly all actives have a fitted effect of over 55% in size. The note with it: purified FLuc, luminescence inhibition; series mostly up to 57.5 µM; activity change, negative = inhibition: at the top concentration. The text has this: MLPCN Grant: 1 R21 NS059478-01 (miR-21 grant) Assay Provider: NCGC NCGC Assay Overview: Firefly (Photinus pyralis) luciferase is one of the most commonly used transcriptional reporters for a number of reasons. It is considered one of the more dynamically responsive reporters -that is, responsive to changes in reporter transcription - as it requires no post-translational modifications and is enzymatically active directly after protein synthesis (Wood, 1998). Additionally, the half-life of the luciferase protein is short relative to other reporter-gene products (Wood, 1995). Whereas reporters with long half-lives potentially allow for increased signal due to accumulation of reporter-gene product, once accumulated in the cell, dynamic changes in reporter-gene expression may be difficult to detect(Fan and Wood, 2007; Almond et al., 2004). It has been shown that wild-type P. pyralis luciferase has a half-life of approximately […] hours in mammalian cells (Thompson et al., 1991). Firefly luciferase reporter-gene assays are also generally considered one of the most sensitive assay types (Wood, 1995; Wood, 1998). Although light produced in a bioluminescence reaction is of lower intensity than that produced during fluorescence emission, this is offset by little to no background light inherent to luminescent assays. Thus the luciferase reporter can be expressed at much lower levels than fluorescent proteins while still providing robust signal. # However, it was initially observed, in 1991, by Thompson et al., that compounds that resemble the substrates of firefly luciferase (FLuc) can act as competitive inhibitors of the enzyme, and that these compounds, upon interaction with luciferase in the cell, can actually stabilize the protein and increase its half-life. Accumulated intracellular FLuc protein can be measured as an increase in luminescence signal, upon addition of detection reagents (which contain high concentrations of FLuc substrates) commonly used in high-throughput screening. In cell-based reporter gene assays that use FLuc as the reporter gene to quantitate the potential influence of a given compound against the target biology, this apparent increase in luminescence can mistakenly be interpreted as identification of a compound that is active against the target of interest. This is the case for the miR-21 FLuc reporter gene assay used to identify inhibitors of the miR-21 pathway (PubChem AID 2289) - compounds of interest will inhibit miR-21 biogenesis/expression or activity, and are identified by causing an increase in luminescence, due to increased FLuc translation. However, FLuc inhibitory compounds that stabilize the FLuc protein will give an identical read-out, making it difficult to distinguish compounds that are active against the target from those active against FLuc. Previous profiling work to determine the prevalence of compounds that affect FLuc enzymatic activity (PubChem AID 411) identified that ~3% of the MLSMR library (then at ~72K) inhibited FLuc. […] Since the MLSMR had grown to ~350K compounds, and since it was expected that a significant percentage of compounds found active in the miR-21 FLuc assay would be FLuc inhibitors, the library was screened for activity against FLuc using a biochemical assay of purified FLuc and KM concentrations of FLuc substrates (D-luciferin and ATP).
Luciferin 4-monooxygenase (Photinus pyralis), sequence (P08659 whole entry, looked up): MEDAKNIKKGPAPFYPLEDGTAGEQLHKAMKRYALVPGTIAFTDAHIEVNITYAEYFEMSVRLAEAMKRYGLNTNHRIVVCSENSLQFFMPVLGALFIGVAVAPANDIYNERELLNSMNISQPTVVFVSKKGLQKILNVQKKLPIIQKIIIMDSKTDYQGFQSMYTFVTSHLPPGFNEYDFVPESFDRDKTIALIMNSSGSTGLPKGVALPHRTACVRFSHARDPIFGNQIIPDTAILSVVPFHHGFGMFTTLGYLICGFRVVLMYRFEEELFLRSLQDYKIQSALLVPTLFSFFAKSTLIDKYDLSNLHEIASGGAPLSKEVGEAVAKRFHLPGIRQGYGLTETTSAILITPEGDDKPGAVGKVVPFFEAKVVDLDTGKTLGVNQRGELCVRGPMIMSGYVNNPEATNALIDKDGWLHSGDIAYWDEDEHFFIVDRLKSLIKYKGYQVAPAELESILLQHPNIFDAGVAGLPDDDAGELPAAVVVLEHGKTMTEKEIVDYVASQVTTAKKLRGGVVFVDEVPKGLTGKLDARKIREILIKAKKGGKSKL
NCGC Assay Protocol Summary: Reagents: 50mM Tris acetate, pH 7.5; 10mM Mg acetate; 10uM D-luciferin (Sigma #L9504); 10uM ATP; 0.01% Tween-20; 0.05% BSA; 10nM P. pyralis luciferase (Sigma #L9506) Control compounds used were two known firefly luciferase inhibitors (compounds (2) and (5) in Auld et al., 2010), and DMSO. […]
On to `COc1cc(/C=N/NC(=O)c2cccnc2)ccc1OC(=O)c1cccc(Br)c1`, for which the “activity change, negative = inhibition” value was 0.287%. Still for that read-out and setting: then `CNS(=O)(=O)c1ccc(C(=O)NCC(=O)NCCc2ccc3c(c2)OCCO3)cc1`, with 1.07%.

Take `CC1CCN(S(=O)(=O)c2ccc3c(ccn3CCC(=O)NCc3ccc(N(C)C)cc3)c2)CC1`: the “activity change, negative = inhibition” value is -2.72%. The same measure, in the same setting: to `CCCCCCOc1ccc(OC(=O)c2cccnc2)cc1` belongs -18.5%. As to `CCn1c(SCC(=O)N(C)C2CCS(=O)(=O)C2)nnc1-c1cccs1` (configuration not stated), the “activity change, negative = inhibition” value is 0.145%. Consider `Cc1ccc(C)c(NC2=NCC(=O)N2c2ccc3c(c2)OCCO3)c1`, for which the “activity change, negative = inhibition” value was -7.62%. On the same count and under the same terms, to `CC(OC(=O)Cc1ccc(F)cc1)C(=O)N1CCc2ccccc21` (configuration not stated) belongs 1.31%; to `Cc1ccc(Cl)cc1NC(=O)CCC(=O)N1CC(C)Sc2ccccc21` (configuration not stated), -4.47%. Still for that read-out and setting: then `Cc1cc(C)cc(NC(=O)Cn2nc(N3CCN(c4ccccc4)CC3)ccc2=O)c1`, with -14.4%. Same read-out and setting: then `CSc1ccc(NC(=O)Cn2nnnc2-c2ccccc2F)cc1`, with 1.67%; and `CCc1nc2sc(C(=O)O)c(N)c2c2c1CCCC2`, with -2.9%. On to `CC(C)c1ccc(-c2noc(C3CCCN(S(C)(=O)=O)C3)n2)cc1` (configuration not stated), for which the Potency is 19 µM (active).

As to `c1ccc(-c2cc(-c3ccccc3)[nH]n2)cc1`, the Potency was 7.57 µM (active). With `COc1ccc(Cn2c(-c3ccc(Cl)cc3)c[n+]3ccccc23)cc1`, the Potency is 19 µM (active). With `Cc1ccc2nc(COc3ccccc3NC(=O)Nc3ccc(F)c(Cl)c3)cc(=O)n2c1`, the “activity change, negative = inhibition” value was -18.2%. As for `CCN(CCCNC(=O)Cn1ncc2c([nH]c3ccccc32)c1=O)c1cccc(C)c1`, the “activity change, negative = inhibition” value is -2.09%. On to `O=C(/C=C/c1ccccc1)c1ccoc1`, for which the Potency is 15.1 µM (active).

Take `COc1ccc(C(=O)O/N=C(\N)c2ccccn2)cc1[N+](=O)[O-]`: the Potency is 12 µM (active). In the case of `Oc1c(C=Nc2cccc3nsnc23)ccc2ccccc12`, the Potency is 1.69 µM (active). With `Cc1cccc(NC(=O)c2ccc3nc(C(C)C)oc3c2)c1C`, the “activity change, negative = inhibition” value was 4.06%. The same measure, in the same setting: then `Cc1ccc(C(=O)OCC(=O)NCc2cc(C)c(O)c(C)c2)cc1S(=O)(=O)N1CCCCC1`, with -2.52%; and `Cc1[nH]c2ccccc2c1C(c1ccccc1)c1cccs1` (configuration not stated), with -7.8%. Same read-out and setting: to `Cc1ccccc1OCC(=O)Nc1nnc(S(=O)(=O)N2CCCC2)s1` belongs -9.21%; to `COc1ccccc1Oc1ccc(N/C=C2/CCCC2=O)cc1`, -13.2%. In the case of `CCS(=O)(=O)c1cc([N+](=O)[O-])c(Sc2ccccc2N)s1`, the Potency was 4.26 µM (active). For `Cc1cc(C)cc(OC(C)C(=O)Nc2nc3c(s2)CCCC3)c1` (configuration not stated), the “activity change, negative = inhibition” value is -9.73%. On the same count and under the same terms, to `Cc1ccc(-n2ncc3c(=O)[nH]cnc32)c(C)c1` belongs 0.0061%. In the case of `CC1CCN(C(=S)c2cccc(O)c2)CC1`, the “activity change, negative = inhibition” value is -1.03%. The same measure, in the same setting: to `COC(=O)c1c(-c2ccc(C)cc2)csc1N` belongs 0.678%; to `COc1ccc(NC(=O)C2CCCN(S(=O)(=O)c3c(C)[nH]c(=O)[nH]c3=O)C2)c(OC)c1` (configuration not stated), 0.23%; to `CSc1ncc(Cl)c(C(=O)Nc2ccc(S(=O)(=O)N3CCCC(C)C3)cc2)n1` (configuration not stated), 5.6%. `COc1ccccc1CCNC(=O)c1cccn1-c1nnc(N2CCCCC2)s1`: the “activity change, negative = inhibition” value was -13.9%. Same read-out and setting: then `CCOc1cc(C(=O)O)ccc1OCCOc1ccccc1`, with -1.63%; and `CCCCNC(=O)Cn1nc(C)c(S(=O)(=O)N2CCOCC2)c1C`, with 6.35%.

In the case of `Cc1ccc2nc(-c3ccc(Br)cc3)cn2c1`, the Potency was 0.0849 µM (active). In the case of `Cc1ccc(CSc2nc3ccsc3c(=O)n2CCC(C)C)cc1`, the “activity change, negative = inhibition” value is 1.43%.

For the compound `COCCn1cnc2c1c(=O)n(CC(=O)NN)c(=O)n2Cc1ccccc1`, the “activity change, negative = inhibition” value is -0.963%.

As to `COCC(C)NS(=O)(=O)c1ccc(N2CCCCS2(=O)=O)cc1` (configuration not stated), the “activity change, negative = inhibition” value was 1.96%. On the same count and under the same terms, then `Cc1ccc(Cl)c(NC(=O)CN2CCN(C=O)CC2)c1`, with -0.796%; and `CSc1ccccc1NC(=O)COC(=O)CCCOc1ccc(C)cc1`, with -0.833%. In the case of `Cc1ccc(NC(=S)NCCc2ccc(Cl)cc2)c(C)c1`, the “activity change, negative = inhibition” value is -4.33%. For the compound `Cc1nn(C)cc1S(=O)(=O)N1CCN(c2ccc(F)cc2)CC1`, the “activity change, negative = inhibition” value is 1.56%. For the compound `O=C(N/N=C\c1cc2c(cc1Cl)OCO2)c1ccc(Br)s1`, the “activity change, negative = inhibition” value was 0.0212%. Same read-out and setting: then `COc1ccccc1NC(=O)C1=C(C)Nc2ncnn2C1c1sccc1C` (configuration not stated), with 2.3%; and `Cc1ccc(/C=C2\SC(=S)N(CCC(=O)Nc3ccc(O)cc3)C2=O)cc1`, with -1.73%. `COc1ccc(-c2cc3ncccc3cn2)cc1`: the Potency was 5.36 µM (active). In the case of `CS(=O)(=O)Nc1ccccc1C(=O)OCC(=O)NC1CC1`, the “activity change, negative = inhibition” value was 0.298%. Still for that read-out and setting: to `CC1CCCN(c2nc3c(S(=O)(=O)c4ccc(C(C)C)cc4)nnn3c3ccsc23)C1` (configuration not stated) belongs 5.49%; to `O=C(COC(=O)CNC(=O)C1CCCCC1)Nc1cccc(F)c1`, 3.66%. Turning to `O=C(Nn1c(SCc2ccc([N+](=O)[O-])cc2)nc2ccccc2c1=O)c1ccc(F)cc1`, the Potency is 16.9 µM (active). Take `CCOC(=O)c1ccc(NC(=S)Nc2cc(C)cc(C)n2)cc1`: the “activity change, negative = inhibition” value is -0.345%. Turning to `O=C(c1cnn(-c2ccc(F)cc2)c1-n1cccc1)N1CCN(c2ccc(F)cc2)CC1`, the “activity change, negative = inhibition” value was -9.96%.
